# Bioassay records: PubChem, several laboratories
# Rv3671c protease – inhibitors of M. tuberculosis serine protease Rv3671c; inhibition, % at 5.96 µM; actives 0.048% (n = 320,000); AID 2606; in the data active = inhibition above about 38%;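 also: extracellular domain of Rv3671c used as enzyme; 0% = enzyme with DMSO and 100% = no enzyme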
# GDH-TPI counter – counter-screen for M. tuberculosis FBA inhibitors: GDH-TPI coupled enzymes. GDH-TPI coupled enzyme counterscreen, NADH absorbance. inhibition, % at 4.8 µM. actives 1.2% (n = 360,000); in the data active = inhibition above about 30%;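 also: 0% = DMSO wells and 100% = wells lacking the enzyme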
# Mtb bLac sens – beta-lactam sensitization of Mtb H37Rv | M. tuberculosis H37Rv growth with meropenem, percent inhibition | inhibition, % at 25 µM | actives 0.27% (n = 330,000) | AID 434955; call rule not given here;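 also: growth measured after seven days incubation then overnight dye step; 0% = bacteria only wells and 100% = bacteria with antibiotic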
# Mtb FBA inh – inhibits M. tuberculosis FBA enzyme; P9WQA3; purified M. tuberculosis FBA, fluorescence read-out; inhibition, % at 1 µM; actives 2.3% (n = 360,000); AID 588726; in the data active = inhibition above about 27%;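 also: 0% = vehicle and 100% = reference inhibitor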
# Target sequence (P9WQA3 whole entry, looked up): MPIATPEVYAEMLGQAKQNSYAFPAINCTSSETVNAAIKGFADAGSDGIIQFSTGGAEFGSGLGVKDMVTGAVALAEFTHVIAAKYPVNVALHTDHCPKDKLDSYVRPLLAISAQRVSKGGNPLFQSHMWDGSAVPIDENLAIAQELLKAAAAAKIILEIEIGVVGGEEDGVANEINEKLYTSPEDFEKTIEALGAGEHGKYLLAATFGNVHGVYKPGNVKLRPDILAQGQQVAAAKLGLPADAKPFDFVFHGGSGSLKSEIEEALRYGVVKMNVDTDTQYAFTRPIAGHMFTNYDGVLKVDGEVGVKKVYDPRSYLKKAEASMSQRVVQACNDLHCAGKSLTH
# Mtb UGM inh – Mtb UDP-galactopyranose mutase inhibition; inhibition, % at 10 µM; purified UGM, fluorescence polarization probe displacement; P9WIQ1; actives 0.06% (n = 320,000); in the data active = inhibition above about 10%, passing the limit was not always enough
# * hit, by the source's call; · = no result given; + = active, no number. Shown are actives, neighbours in structure and some others; about 3.5% of the full set was active somewhere.
SMILES,Rv3671c protease,GDH-TPI counter,Mtb bLac sens,Mtb FBA inh,Mtb UGM inh
Cc1ccc(NC(=O)CSc2nc3[nH]ncc3c(=O)[nH]2)cc1Cl,-13,1,-10,3,-4
Cc1c(C)c2ccc(OCc3ccc(C(=O)O)o3)c(C)c2oc1=O,4,26,1,131*,3
COc1ccc(/C=N/n2c(=O)[nH]c3c([nH]c4ccc(F)cc43)c2=O)cc1CN1CCCCC1,0,26,-6,82*,1
CCCCC(CC)COCCCN=Cc1c(O)[nH]c(=S)[nH]c1=O (configuration not stated),-4,39*,-3,1,1
CCN(CC(=O)Nc1cccc(OC)c1)C(=O)c1ccco1,1,-6,8,0,2
C/C=C(\C)c1nnc(NC(=O)c2ccco2)s1,7,33*,5,-2,1
CNc1nc2cccnc2s1,7,0,-5,-2,3
CN(N=Nc1ccc([N+](=O)[O-])cc1)c1ccccc1,-7,13,51,-9,26*
Cc1cc(Cc2ccc([N+](=O)[O-])cc2)c(C)cn1,0,9,0,4,2
O=C(O)c1cc(NN=Nc2cccc([N+](=O)[O-])c2)cc([N+](=O)[O-])c1,-10,24,-7,-2,-3
CCOC(=O)c1ccc2c(c1)sc(=NC(=O)c1ccco1)n2CCOC,1,18,-2,10,-1
CC(=O)C(=Nc1ccc(Cl)cc1Cl)NNc1cccc(Cl)c1,-4,31*,94,1,0
Cc1ccc(-c2nc(S(=O)(=O)c3ccc(C)cc3)c(SCC(N)=O)o2)cc1,-7,-9,-5,-1,1
CC(=O)c1ccc(N2CCN(C(=O)c3ccc(Cl)c(NC4=NC5CS(=O)(=O)CC5S4)c3)CC2)cc1 (configuration not stated),-2,42*,-3,1,1
O=c1c2c3nc4ccccc4nc3n(CC3CCCO3)c2ncn1CCc1ccccc1 (configuration not stated),-2,7,-11,25,1
CCN(CC)S(=O)(=O)c1cccc(C(=O)NC(C(=O)NNC(=O)c2ccccc2F)C(C)C)c1 (configuration not stated),·,2,·,5,·
CSc1nnc(-c2ccccc2N=Cc2c(C)[nH]n(-c3ccc4ccccc4c3)c2=O)c(=O)[nH]1,2,24,6,-2,-2
Cc1[nH]c2ccccc2c1/C=N\NC(=O)c1ccco1,·,57*,-3,-3,1
Cc1c(NC(=O)C(C)OC(=O)C23CC4CC(CC(Br)(C4)C2)C3)c(=O)n(-c2ccccc2)n1C (configuration not stated),8,4,-4,1,-2
COc1ccccc1NC(=O)C(C)OC(=O)C1CC(=O)N(Cc2ccco2)C1 (configuration not stated),·,14,·,2,·
CCCN(Cc1nnc(-c2ccccc2Cl)o1)C(=O)COc1ccc(Cl)cc1,-2,-2,0,-2,-1
CC[C@]12c3[nH]c4cc(CCC(=O)N(C)C)ccc4c3CCN1C(=O)[C@@H](CC(=O)NCc1ccco1)C[C@@H]2C(=O)N1CCN(C(=O)C2CC2)CC1,·,0,·,4,·
Cc1nn(CC(=O)N2CCOCC2)c(=O)c2nn(-c3ccccc3)c(C)c12,2,-1,11,0,4
CC(=O)NNC(=O)c1sc(=S)n(C)c1C,-2,33*,32,-4,2
CS(=O)(=O)c1ccc(-c2sc3ccccc3c2C#CCCO)cc1,-5,32*,24,17,4
SMILES,Rv3671c protease,GDH-TPI counter,Mtb bLac sens,Mtb FBA inh,Mtb UGM inh
CCCc1nnc(NC(=O)c2oc3ccccc3c2COCC)s1,·,22,·,-1,·
CN(C)CCNc1oc(-c2ccccc2F)nc1C#N,1,16,-8,145*,-3
C#CCN(C[C@@H](CC(C)C)NC(=O)OC(C)(C)C)S(=O)(=O)c1ccc(Br)cc1F,·,5,·,1,·
Cc1cc(C)nc(N/N=C/C2=C(N3CCOCC3)C(=C/c3ccccc3)/CC2)n1,2,32*,98,0,1
COC(=O)C1=C(c2ccc(OC(F)(F)F)cc2)C[C@@H]2CC[C@H]1N2C(=O)NCCc1ccccc1,-20,58*,16,7,2
CCN(CC)c1ccc(/C=N/n2c(-c3ccccc3Br)n[nH]c2=S)cc1,5,38*,-13,3,2
Cc1ccc(NC(=O)c2cccc(C(=O)Nc3ccc(C)cc3C(=O)O)c2)c(C(=O)O)c1,-5,11,7,1,13*
Cc1csc(=NC(=O)c2ccccc2)n1Cc1ccco1,-6,11,4,-5,2
O=c1c2c3nc4ccccc4nc3n(CCN3CCOCC3)c2ncn1CCN1CCOCC1,·,34*,·,22,·
CCOc1cc2c(cc1/C=C/C(=O)O)OC(C)C2 (configuration not stated),-11,-1,6,148*,0
CC(=O)OCC1OC(OCc2cn(C[C@H]3CC[C@H](Cn4cc(COC5OC(COC(C)=O)C(OC(C)=O)C(OC(C)=O)C5OC(C)=O)nn4)O3)nn2)C(OC(C)=O)C(OC(C)=O)C1OC(C)=O (some centres not stated),10,-10,-3,0,1
COc1ccc(C(=O)/C=C/N(C)C)cc1OC,-11,34*,7,0,0
Cc1ccsc1/C=N\NC(=O)c1ccc2c(c1)OCO2,-6,40*,-3,0,1
CN(C)c1ccc(NC(=O)CSc2n[nH]c(-c3ccncc3)n2)cc1,·,14,·,3,·
COc1cccc(CNC(=O)CCNC(=O)c2ccccc2OC)c1,-9,3,-15,0,-2
c1ccc2sc(-c3ccncc3)nc2c1,2,8,-3,2,-2
COc1cc(/C=N/NC(=O)c2cc(-c3ccccc3Cl)nc3ccccc23)cc(OC)c1O,4,39*,-8,-2,3
CCCC(=O)Nc1cccc(-c2nc3cc(C)c(C)cc3o2)c1,-5,5,42,9,2
O=C(Nc1ccncc1)c1cc(C2CCCCN2C(=O)CCCc2ccccc2)on1 (configuration not stated),·,5,·,1,·
COc1ccc(-c2oc3ccc(N4CCOCC4)cc3c2C#CC2(O)CCCCC2)cc1,1,29,38,68*,-1
CCN(CC)c1ccc(/C=N/NC(=O)c2ccco2)cc1,-4,43*,-1,-2,0
Cc1nc(Nc2ccc(S(N)(=O)=O)cc2)sc1C(=O)Nc1ccccc1,4,35*,0,0,0
C/C(=N\NC(=O)c1c[nH]c2ccccc12)c1ccc(C)o1,0,33*,9,-2,3
O=c1[nH]ncc(N/N=C\c2cccnc2)c1Cl,3,43*,-1,2,-1
COC(=O)c1cc(C(=O)OCC(=O)N2CCCCC2)cc([N+](=O)[O-])c1,3,-1,1,3,0
COc1cc(C(=O)C(=O)c2ccc(OC)c(OC)c2)ccc1O,·,32*,·,-6,·
Cc1onc(-c2ccccc2Cl)c1C(=O)Nc1cccc(-c2nc3ncccn3c2C)c1,1,26,4,175*,1
O=C(/C=C/c1ccco1)NC(=S)NNC(=O)c1ccco1,0,43*,7,1,2
